# Results published in PubChem BioAssay (NCI).
# The panel holds about 83,000 compounds, 20% with a hit somewhere; the sample as a whole holds those more often.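 Plates (96-well) were seeded with cells, treated with compound at one concentration, and incubated for 48 hours before percent growth was determined.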 Unmarked numbers belong to inactive results. The source made the active and inactive calls. Rule for the calls: active = growth percent below 10; inactive = the rest.
# Key:
# Test in all cases: NCI-60 one-dose screen, 48 h (100 = growth as untreated, 0 = no growth, -100 = all killed)
# Details in all cases: 10 µM
# SN12C renal = test system: SN12C renal
# UO-31 renal = test system: UO-31 renal
# TK-10 renal = test system: TK-10 renal
# ACHN renal = test system: ACHN renal
# CAKI-1 renal = test system: CAKI-1 renal
# A498 renal = test system: A498 renal
# CCRF-CEM leukemia = test system: CCRF-CEM leukemia
# MOLT-4 leukemia = test system: MOLT-4 leukemia
# RPMI-8226 leukemia = test system: RPMI-8226 leukemia
# OVCAR-8 ovarian = test system: OVCAR-8 ovarian
# OVCAR-5 ovarian = test system: OVCAR-5 ovarian
# OVCAR-4 ovarian = test system: OVCAR-4 ovarian
# SK-OV-3 ovarian = test system: SK-OV-3 ovarian
# IGROV1 ovarian = test system: IGROV1 ovarian
# OVCAR-3 ovarian = test system: OVCAR-3 ovarian
# HS 578T breast = test system: HS 578T breast
# NCI/ADR-RES ovarian = test system: NCI/ADR-RES ovarian
# T-47D breast = test system: T-47D breast
# SR leukemia = test system: SR leukemia
Compound,growth (SN12C renal),growth (UO-31 renal),growth (TK-10 renal),growth (ACHN renal),growth (CAKI-1 renal),growth (A498 renal),growth (CCRF-CEM leukemia),growth (MOLT-4 leukemia),growth (RPMI-8226 leukemia),growth (OVCAR-8 ovarian),growth (OVCAR-5 ovarian),growth (OVCAR-4 ovarian),growth (SK-OV-3 ovarian),growth (IGROV1 ovarian),growth (OVCAR-3 ovarian),growth (HS 578T breast),growth (NCI/ADR-RES ovarian),growth (T-47D breast),growth (SR leukemia)
Cc1ccc(Nc2cc(C)nc(NCCCNc3ccnc4cc(Cl)ccc34)n2)cc1,-81% (active),-95% (active),-94.7% (active),-98.2% (active),-87.2% (active),-59.4% (active),-27.8% (active),-47.6% (active),-63.8% (active),-60.7% (active),1.62% (active),-26.1% (active),-47.5% (active),7.69% (active),-79.9% (active),-58.6% (active),-33% (active),-73% (active),–
O=C1Nc2ccc(Cl)cc2/C1=C\c1c(-c2ccc(Cl)cc2)nc2sc(C3CC3)nn12,75.7%,63.7%,52.9%,44.4%,45.7%,14.9%,93.6%,–,69.5%,26.5%,77.8%,9.28% (active),39.2%,71.5%,63.9%,7.42% (active),45%,50.7%,44.2%
COc1cc(NC(=O)CSc2nc3ccccc3c(=O)n2CCc2ccccc2)cc(OC)c1OC,25.9%,-63.2% (active),-2.38% (active),-41.6% (active),45.4%,-21.8% (active),–,–,–,30%,65.9%,53.8%,-37.5% (active),8.76% (active),-30.6% (active),36.6%,36.5%,-1.62% (active),–
Cc1cc(Nc2ccc(Cl)cc2)nc(NCCCNc2ccnc3cc(Cl)ccc23)n1,-75.9% (active),-40.1% (active),-74.7% (active),-81.1% (active),-36.3% (active),12.7%,-22.7% (active),-47.7% (active),-59.8% (active),-53.5% (active),–,-3.7% (active),-78.7% (active),6.54% (active),-80.1% (active),-53.4% (active),2.15% (active),-90.2% (active),–
COc1ccc(-c2nn(-c3cccc(NC(=O)c4ccc5c(c4)OCCO5)c3)cc2-c2ccncc2)cc1Cl,51.6%,16%,36.2%,41.4%,15%,-19.3% (active),7.54% (active),11.3%,-11.4% (active),29.6%,42.7%,49%,25.9%,41.5%,4.99% (active),1.38% (active),10.2%,19.5%,–
COc1cc(/C=C\c2cc(OC)c(OC)c(OC)c2)cc(NS(=O)(=O)c2ccc(Cl)cc2)c1OC,27.2%,35.9%,55.2%,39%,37.1%,-5.88% (active),14.6%,–,9.59% (active),17.1%,45%,58.4%,28.2%,46.8%,10.3%,1.49% (active),12.8%,55.3%,14.4%
COc1ccc(NC(=O)CSc2nc3ccccc3c(=O)n2CCc2ccccc2)cc1,79%,90.2%,109%,93.4%,87.5%,101%,–,–,–,60.7%,101%,97%,75.5%,82.3%,90.4%,51.2%,85.2%,93.3%,–
COc1ccc(Nc2cc(C)nc(NCCCNc3ccnc4cc(Cl)ccc34)n2)cc1,1.94% (active),-73.5% (active),-83.9% (active),-93% (active),-69.6% (active),-0.29% (active),-21.9% (active),-35.1% (active),-58.8% (active),-8.6% (active),18.3%,4% (active),-25.3% (active),29.7%,-82.1% (active),-53.9% (active),29%,-94.7% (active),–
CN(Cc1ccccc1)Cc1ccc([N+](=O)[O-])cc1I,99.9%,88.4%,106%,101%,93%,81.4%,–,91.1%,91.9%,102%,93.7%,91%,94.9%,92.5%,98.9%,95.4%,103%,93.9%,67.2%
COc1ccc(-c2nc3sc(-c4ccccc4)c(-c4ccccc4)n3c2/C=C/C(=O)c2ccccn2)cc1,86.6%,66%,90.7%,66.2%,87.1%,96.1%,52.4%,45.7%,45.7%,67.9%,115%,43.7%,103%,82.6%,81.3%,80.6%,85.9%,63.9%,–
N#Cc1cccc(OCc2nc(N)nc(N)c2-c2ccc(Cl)c(Cl)c2)c1,33.3%,33.6%,46.1%,17.7%,10.5%,53.5%,–,32.7%,60.1%,19.3%,35.6%,88.3%,39%,17.8%,38.5%,49.7%,34.1%,71.5%,18.1%
O=C(Nc1cccc(-n2cc(-c3ccncc3)c(-c3ccc(O)c(Cl)c3)n2)c1)c1cccc(C(F)(F)F)c1,49.9%,15.8%,46.9%,29.6%,12.2%,57.7%,19.8%,29.8%,13.4%,18.4%,89.4%,51.2%,71.2%,51.6%,45.1%,41.2%,–,15%,–
COc1cc(Nc2ccnc(NCCNc3ccnc4cc(Cl)ccc34)n2)cc(OC)c1,52%,37%,48.3%,30.7%,40.8%,39.9%,–,15.3%,-42.7% (active),45.4%,43.9%,42.4%,75.1%,23.6%,56.8%,63.7%,67.9%,15.5%,–
CCCCCCCC(C)NCCO (centres undefined),112%,80.8%,105%,117%,97.1%,104%,–,99.6%,107%,98.7%,111%,118%,93.6%,103%,101%,99.4%,111%,100%,108%
COc1ccc(-c2nc3sc(-c4ccc(OC)cc4)c(-c4ccc(OC)cc4)n3c2/C=C/c2ccc(C(C)C)cc2)cc1,99.2%,83.6%,97.7%,97.9%,82.2%,99.1%,96%,–,97.4%,97%,94.6%,90.8%,97.4%,111%,100%,89.4%,106%,97.2%,97.4%
c1ccc([I+]c2ccccc2)cc1,96.7%,45.9%,56.6%,77.1%,37.3%,65%,51.5%,62.9%,46.7%,39.2%,85.2%,66%,68.7%,45.6%,62.7%,116%,91.5%,76.8%,–
CCOC(=O)N1C=CC2C=CC1C1C=CC=CC2N1C(=O)OCC (centres undefined),99.3%,83.4%,111%,101%,84.5%,89.7%,–,95.5%,89.5%,96.5%,95%,97.8%,97%,97.8%,100%,87.5%,95.3%,98.9%,–
O=c1oc2cc(OS(=O)(=O)c3ccccc3)ccc2c2c1CCCCC2,61.4%,59.4%,67.9%,82.2%,73.9%,48.9%,37.2%,31.4%,23.4%,60.4%,83%,53.7%,84.3%,83.4%,81.5%,75.6%,56%,24.8%,–
